{"source": "PubChem BioAssay AID434970", "about": "(Sanford-Burnham Center for Chemical Genomics, 2010)", "note": "Out of some 11,000 compounds screened, about 310 (2.8%) were called active. Cut-off read from the data, not from the text of the source: active = activity change below about -85%; inactive = the rest. Shown is part of a subset that was picked to be rich in actives."}
{"tested_on": "intestinal alkaline phosphatase [Mus musculus]", "assay": "mouse intestinal phosphatase enzyme activation – biochemical, luminescence, single concentration, confirmation (AID 434970)", "details": "purified mouse IAP, CDP-Star luminescence, 30 min, at 10 µM; activation factor: measured here: IAP activation factor, stronger effect = higher value; activity change, negative = activation: stronger effect = lower value"}
{"smiles": "COc1cccc(-c2sc3cc(OC)c(OC)cc3c2-c2ccc(OCCN3CCCCC3)cc2)c1", "activation factor": 1.01, "activity change, negative = activation": "-0.55% (inactive)"}
{"smiles": "CC(C)C(OC(=O)c1ccco1)C(=O)NC1CCCCC1", "note": "(stereo not drawn)", "activation factor": 0.964, "activity change, negative = activation": "3.65% (inactive)"}
{"smiles": "CC(C)CCNC(=O)Nc1ccc2c(c1)N(C)C(=O)CS2", "activation factor": 1.53, "activity change, negative = activation": "-52.8% (inactive)"}
{"smiles": "NC(=O)NC[C@@H]1CC[C@@H](Cc2ccc(-c3ccccc3)cc2)O1", "activation factor": 1.01, "activity change, negative = activation": "-0.6% (inactive)"}
{"smiles": "O=C(Nc1nc(-c2ccccc2)cs1)NC1CCCCC1", "activation factor": 1.61, "activity change, negative = activation": "-61.4% (inactive)"}
{"smiles": "O=C(O)CCSc1nc(C(F)(F)F)cc(=O)n1-c1ccccc1", "activation factor": 1.01, "activity change, negative = activation": "-1% (inactive)"}
{"smiles": "O=C(NCCc1c[nH]c2ccccc12)Nc1cccc2ccccc12", "activation factor": 1.29, "activity change, negative = activation": "-28.6% (inactive)"}
{"smiles": "c1coc(C2Nc3cccc4cccc(c34)N2)c1", "activation factor": 0.307, "activity change, negative = activation": "69.3% (inactive)"}
{"smiles": "N#CCCn1c(=S)[nH]c2ccccc21", "activation factor": 0.98, "activity change, negative = activation": "2% (inactive)"}
{"smiles": "Cc1cccc(OCCCSc2nc3ccccc3[nH]2)c1", "activation factor": 1.13, "activity change, negative = activation": "-12.6% (inactive)"}
{"smiles": "CCOc1ccccc1NC(=O)CN1CCC(NC(=O)Nc2ccccc2)CC1", "activation factor": 2.99, "activity change, negative = activation": "-199% (active)"}
{"smiles": "COc1ccc(C2CC(c3ccccc3F)=NN2c2ccc(S(N)(=O)=O)cc2)cc1", "note": "(stereo not drawn)", "activation factor": 2.13, "activity change, negative = activation": "-113% (active)"}
{"smiles": "O=C(Nc1ccc(F)cc1F)Nc1csc2ccccc12", "activation factor": 1.77, "activity change, negative = activation": "-77.3% (inactive)"}
{"smiles": "COc1ccc(Cl)cc1NC(=O)CN1CCC(n2nnc3ccccc32)CC1", "activation factor": 0.96, "activity change, negative = activation": "4.05% (inactive)"}
{"smiles": "COc1cccc(NC(=O)Nc2ccc(C(C)(C)C)cc2)c1", "activation factor": 2.18, "activity change, negative = activation": "-118% (active)"}
{"smiles": "Cc1cc(C)n2cc(CSc3nnnn3-c3ccccc3)nc2n1", "activation factor": 0.946, "activity change, negative = activation": "5.45% (inactive)"}
{"smiles": "CCN(CC)C(=O)[C@H]1C[C@H](CC(=O)NCCc2ccccn2)C(=O)N2CCc3c([nH]c4cc(-c5ccco5)ccc34)[C@]12C", "activation factor": 1.27, "activity change, negative = activation": "-27% (inactive)"}
{"smiles": "CN(C)C(=O)CCc1ccc2c3c([nH]c2c1)[C@]1(C)[C@@H](C(=O)N2CCOCC2)C[C@H](CC(=O)NCCc2ccccn2)C(=O)N1CC3", "activation factor": 1.02, "activity change, negative = activation": "-2.25% (inactive)"}
{"smiles": "FC(F)Sc1ccc(NC(=S)NC2CCC(NC(=S)Nc3ccc(SC(F)F)cc3)CC2)cc1", "note": "(stereo not drawn)", "activation factor": 2.35, "activity change, negative = activation": "-135% (active)"}
{"smiles": "O=C(Cn1c(-c2ccccc2Cl)nc2ccccc21)Nc1cccc(Cl)c1", "activation factor": 2.51, "activity change, negative = activation": "-151% (active)"}
{"smiles": "CCc1cc(Cn2nc(-c3ccccc3)cc2C(=O)NCc2ccc(C)cc2)on1", "activation factor": 1.7, "activity change, negative = activation": "-69.7% (inactive)"}
{"smiles": "COc1ccc(NC(=O)c2ccco2)cc1NC(=O)c1cccc(OC(C)C)c1", "activation factor": 0.934, "activity change, negative = activation": "6.55% (inactive)"}
{"smiles": "O=C(Nc1ccc(Cl)cc1)N1CCC(c2nc(-c3ccccc3Cl)no2)CC1", "activation factor": 1.1, "activity change, negative = activation": "-9.8% (inactive)"}
{"smiles": "CCCCCCN(C(=O)CCCN1C(=O)NC(c2ccc(-c3ccccc3)cc2)C(C(=O)OCc2ccccc2)=C1C)C(C)C(=O)NCCCC", "note": "(stereo not drawn)", "activation factor": 1.42, "activity change, negative = activation": "-41.5% (inactive)"}
{"smiles": "COc1ccccc1/C=C/CN1CCC(n2nccc2NC(=O)CCc2ccccc2)CC1", "activation factor": 2.21, "activity change, negative = activation": "-121% (active)"}
{"smiles": "O=C(Nc1ccc(F)c(Cl)c1)Nc1csc2ccccc12", "activation factor": 2.15, "activity change, negative = activation": "-115% (active)"}
{"smiles": "COc1ccc(NC(=O)N(C)C[C@H]2Oc3ccc(NC(=O)Nc4ccc(C(F)(F)F)cc4)cc3C(=O)N([C@H](C)CO)C[C@@H]2C)cc1", "activation factor": 1.75, "activity change, negative = activation": "-75.5% (inactive)"}
{"smiles": "Cc1cc(NC(=O)c2ccc(C)s2)n(-c2ccccc2)n1", "activation factor": 1.01, "activity change, negative = activation": "-0.8% (inactive)"}
{"smiles": "O=C1c2ccccc2[C@@H]2C[C@@H](O)[C@H](Nc3ccccc3Cl)CCN12", "activation factor": 0.989, "activity change, negative = activation": "1.1% (inactive)"}
{"smiles": "CC[C@]12c3[nH]c4ccc(Cl)cc4c3CCN1C(=O)[C@@H](CC(=O)NCC13CC4CC(CC(C4)C1)C3)C[C@@H]2C(=O)N1CCN(C(=O)c2ccco2)CC1", "activation factor": 1.1, "activity change, negative = activation": "-9.55% (inactive)"}
{"smiles": "Clc1ccc(-n2nnnc2-c2cnc(-c3ccncc3)nc2-c2cccs2)cc1", "activation factor": 0.877, "activity change, negative = activation": "12.4% (inactive)"}
{"smiles": "O=C(Nc1cccc(F)c1)c1ccccc1", "activation factor": 1.01, "activity change, negative = activation": "-0.8% (inactive)"}
{"smiles": "CCCCSCCCNC(=O)Nc1ccc(CC)cc1", "activation factor": 1.39, "activity change, negative = activation": "-38.9% (inactive)"}
{"smiles": "Cc1ccc(C)c(S(=O)(=O)N2CCN(CC(=O)NC(=O)NCc3ccccc3)CC2)c1", "activation factor": 0.972, "activity change, negative = activation": "2.8% (inactive)"}
{"smiles": "Cc1c(C(=O)N2CCN(c3ncccn3)CC2)sc2nc3n(c(=O)c12)CCCC3", "activation factor": 1.11, "activity change, negative = activation": "-11.4% (inactive)"}
{"smiles": "CCOc1ccc(C2C(C#N)=C(N)N(c3sc4c(c3C#N)CCCC4)C3=C2C(=O)CCC3)cc1", "note": "(stereo not drawn)", "activation factor": 0.903, "activity change, negative = activation": "9.65% (inactive)"}
{"smiles": "COc1ccccc1NS(=O)(=O)c1ccc(C)c(C(N)=O)c1", "activation factor": 0.925, "activity change, negative = activation": "7.5% (inactive)"}
{"smiles": "FC(F)(F)c1ccc(NC(=S)NC2CCCCC2)cc1", "activation factor": 1.25, "activity change, negative = activation": "-24.9% (inactive)"}
{"smiles": "OC[C@@H]1[C@@H](c2ccccc2)C(c2ccccc2)=NN1c1ccccc1", "activation factor": 2.15, "activity change, negative = activation": "-115% (active)"}
{"smiles": "Cc1cc(-c2csc(NC(=O)c3ccc(=O)[nH]c3)n2)c(C)n1Cc1ccco1", "activation factor": 0.347, "activity change, negative = activation": "65.4% (inactive)"}
{"smiles": "COc1ccc(CN2CCC(n3nccc3NC(=O)CCCc3ccccc3)CC2)cc1C", "activation factor": 2.4, "activity change, negative = activation": "-140% (active)"}
{"smiles": "Cc1onc(-c2ccccc2)c1C(=O)Nc1nc2c(s1)C(=O)CC(C)(C)C2", "activation factor": 0.877, "activity change, negative = activation": "12.2% (inactive)"}
{"smiles": "C#CCOCCOCCOCCNc1nc(N2CCN(C(=O)CCCCCCCCCCNC(=O)Cn3cc(C[C@@H](C)O)nn3)CC2)nc(N2CCN(C(=O)CCCCCCCCCCNC(=O)[C@@H](CCSC)n3cc(CCO)nn3)CC2)n1", "activation factor": 1.97, "activity change, negative = activation": "-96.8% (active)"}
{"smiles": "CC(=O)c1cccc(NC(=O)CCNS(=O)(=O)c2cccc(C(C)=O)c2)c1", "activation factor": 0.929, "activity change, negative = activation": "7.05% (inactive)"}
{"smiles": "O=C(CCN1CCN(C/C=C/c2ccccc2)CC1)Nc1ccccc1", "activation factor": 1.08, "activity change, negative = activation": "-8% (inactive)"}
{"smiles": "COc1ccc(S(=O)(=O)N(C)C[C@H]2Oc3ccc(NC(=O)NC4CCCCC4)cc3C(=O)N([C@H](C)CO)C[C@@H]2C)cc1", "activation factor": 2.74, "activity change, negative = activation": "-174% (active)"}
{"smiles": "Cn1c(-c2ccc(F)cc2)cnc1NCc1cccc(F)c1", "activation factor": 0.905, "activity change, negative = activation": "9.55% (inactive)"}
{"smiles": "Cc1c(Cl)cccc1NC(=O)CCN1CCCCCC1", "activation factor": 0.984, "activity change, negative = activation": "1.6% (inactive)"}
{"smiles": "O=C(O)CCN(CCC(=O)O)c1ccccc1", "activation factor": 1.02, "activity change, negative = activation": "-1.9% (inactive)"}
{"smiles": "O=C(Nc1ccc(Cl)cc1)Nc1ccc(-c2cnco2)cc1", "activation factor": 1.34, "activity change, negative = activation": "-34.5% (inactive)"}
{"smiles": "C#CCOCCOCCOCCNc1nc(N2CCN(C(=O)CCCCCCCCCCNC(=O)[C@H]([C@@H](C)CC)n3cc(CCCCN=C(N)N)nn3)CC2)nc(N2CCN(C(=O)CCCCCCCCCCNC(=O)[C@H](CO)n3cc(CCCCCN)nn3)CC2)n1", "activation factor": 6.62, "activity change, negative = activation": "-562% (active)"}
{"smiles": "O=C(Cn1nnc(-c2ccc(Cl)cc2)n1)NC1CC2CCC1C2", "note": "(stereo not drawn)", "activation factor": 1.15, "activity change, negative = activation": "-15.3% (inactive)"}
{"smiles": "CC[C@]1(C(=O)OC)[C@H]2C(=O)N(C)C(=O)[C@H]2[C@H]2CN=C(SCc3ccc(C#N)cc3)N21", "activation factor": 1.07, "activity change, negative = activation": "-6.55% (inactive)"}
{"smiles": "CCN(CC)C(C(=O)Nc1ccc(C(C)C)cc1)c1ccc2c(c1)OCO2", "note": "(stereo not drawn)", "activation factor": 1.48, "activity change, negative = activation": "-48.4% (inactive)"}
